From ChEMBL document CHEMBL3988442, “University of Dundee, Small-Polar-MMV Screening Library” (2021)
For some of these results: Potency and affinity values are given separately.

Assays:
Set-up in all cases: scale not given: direction of the effect not stated beside the values
[1] = biological target: Protein translocase subunit SecA (Escherichia coli (strain K12)) (UniProt P10408); test: Assay to Identify E. coli SecA ATPase Inhibitors; format: functional; conditions: 30 µM
[2] = biological target: T1, Ubiquitin-activating enzyme e1, putative (Leishmania donovani (strain BPK282A1)) (UniProt E9BSI1); test: Leishmania donovani Ubiquitin Activating Enzyme (LdE1); format: functional; conditions: 30 µM
T1 sequence (whole entry): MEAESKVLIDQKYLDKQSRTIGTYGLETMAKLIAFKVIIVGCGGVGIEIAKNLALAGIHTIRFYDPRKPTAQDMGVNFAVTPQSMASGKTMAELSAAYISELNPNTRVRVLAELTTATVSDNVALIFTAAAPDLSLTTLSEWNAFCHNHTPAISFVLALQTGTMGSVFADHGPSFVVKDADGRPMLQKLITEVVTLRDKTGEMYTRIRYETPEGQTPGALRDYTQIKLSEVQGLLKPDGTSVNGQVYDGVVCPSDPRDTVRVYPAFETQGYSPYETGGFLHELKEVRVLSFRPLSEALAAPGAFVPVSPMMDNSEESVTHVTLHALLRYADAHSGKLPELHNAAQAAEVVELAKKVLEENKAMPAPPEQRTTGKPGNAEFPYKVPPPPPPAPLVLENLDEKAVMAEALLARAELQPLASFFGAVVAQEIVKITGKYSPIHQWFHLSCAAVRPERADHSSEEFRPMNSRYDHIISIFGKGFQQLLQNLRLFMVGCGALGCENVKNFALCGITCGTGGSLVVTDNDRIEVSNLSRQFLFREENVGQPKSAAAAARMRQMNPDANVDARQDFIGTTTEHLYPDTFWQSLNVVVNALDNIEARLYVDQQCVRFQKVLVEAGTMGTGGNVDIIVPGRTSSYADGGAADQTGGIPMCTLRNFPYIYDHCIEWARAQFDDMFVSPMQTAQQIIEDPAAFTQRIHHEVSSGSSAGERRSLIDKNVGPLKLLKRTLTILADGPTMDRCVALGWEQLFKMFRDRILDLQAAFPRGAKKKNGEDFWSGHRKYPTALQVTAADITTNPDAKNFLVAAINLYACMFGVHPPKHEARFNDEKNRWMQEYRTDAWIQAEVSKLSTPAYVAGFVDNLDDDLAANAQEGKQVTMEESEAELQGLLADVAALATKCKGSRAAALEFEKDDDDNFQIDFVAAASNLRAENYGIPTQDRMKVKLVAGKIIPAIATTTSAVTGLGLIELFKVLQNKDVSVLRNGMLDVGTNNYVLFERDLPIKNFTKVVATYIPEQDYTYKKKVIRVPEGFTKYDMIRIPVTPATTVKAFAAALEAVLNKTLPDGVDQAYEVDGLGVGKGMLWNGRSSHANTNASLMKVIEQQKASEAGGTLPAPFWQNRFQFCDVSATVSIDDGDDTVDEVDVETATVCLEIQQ

[3] = biological target: AMP-activated protein kinase, AMPK (Homo sapiens) (UniProt P54646+O43741+P54619+Q9UGJ0+Q9Y478+Q13131+Q9UGI9); test: AMP-dependent Kinase enzyme assay. An in vitro enzyme assay that detects ADP turnover that is directly proportional to AMPK activity. This uses naive AMPK that is activated during the assay with MK-8722; format: functional; conditions: 30 µM
[4] = biological target: Sialic acid-binding Ig-like lectin 9 (Homo sapiens) (UniProt Q9Y336); test: Hs-Siglec9 ALPHAscreen SOP 20170721; conditions: 10 µM
Sialic acid-binding Ig-like lectin 9 (Homo sapiens), sequence (Q9Y336 whole entry): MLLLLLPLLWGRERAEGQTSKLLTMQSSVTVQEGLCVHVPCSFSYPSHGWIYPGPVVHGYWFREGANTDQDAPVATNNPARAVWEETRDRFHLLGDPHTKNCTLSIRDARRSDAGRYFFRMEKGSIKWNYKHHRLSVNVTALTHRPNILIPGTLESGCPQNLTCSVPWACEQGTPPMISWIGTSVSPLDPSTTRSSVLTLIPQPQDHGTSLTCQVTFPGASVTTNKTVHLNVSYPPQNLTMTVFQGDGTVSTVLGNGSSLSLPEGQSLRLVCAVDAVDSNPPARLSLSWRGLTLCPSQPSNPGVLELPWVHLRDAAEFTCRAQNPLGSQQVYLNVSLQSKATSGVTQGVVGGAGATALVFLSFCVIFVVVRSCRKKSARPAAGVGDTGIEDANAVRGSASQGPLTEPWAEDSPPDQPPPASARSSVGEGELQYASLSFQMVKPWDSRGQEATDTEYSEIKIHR

Trypanosoma cruzi = test: Trypanosoma cruzi phosphomannomutase and mannose-1-phosphate guanylyltransferase assay; format: functional; conditions: 10 µM
[5] = biological target: T2, Arginase-2, mitochondrial (Homo sapiens) (UniProt P78540); test: in vitro enzyme assay to detect the production of urea directly proportional to the activity of Arginase II; format: functional; conditions: 33.3 µM; also: in the data most compounds retested in dose-response had high values
T2 sequence (whole entry): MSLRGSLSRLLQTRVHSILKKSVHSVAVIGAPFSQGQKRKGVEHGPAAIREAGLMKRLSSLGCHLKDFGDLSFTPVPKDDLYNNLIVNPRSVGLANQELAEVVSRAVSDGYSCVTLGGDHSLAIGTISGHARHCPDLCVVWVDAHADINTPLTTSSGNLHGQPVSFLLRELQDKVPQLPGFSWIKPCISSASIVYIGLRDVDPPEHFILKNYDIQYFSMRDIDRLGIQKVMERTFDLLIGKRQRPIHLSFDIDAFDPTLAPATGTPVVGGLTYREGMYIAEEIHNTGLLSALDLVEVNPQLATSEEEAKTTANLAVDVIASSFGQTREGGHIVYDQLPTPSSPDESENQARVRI

[6] = biological target: T3, Proteasome subunit beta (Trypanosoma cruzi) (UniProt O96673); test: Trypanosoma cruzi proteasome chymotrypsin-like activity (TcProtChymo) assay.; also: in the data most compounds retested in dose-response had high values; format: functional; conditions: 9.37 µM
T3 sequence (whole entry): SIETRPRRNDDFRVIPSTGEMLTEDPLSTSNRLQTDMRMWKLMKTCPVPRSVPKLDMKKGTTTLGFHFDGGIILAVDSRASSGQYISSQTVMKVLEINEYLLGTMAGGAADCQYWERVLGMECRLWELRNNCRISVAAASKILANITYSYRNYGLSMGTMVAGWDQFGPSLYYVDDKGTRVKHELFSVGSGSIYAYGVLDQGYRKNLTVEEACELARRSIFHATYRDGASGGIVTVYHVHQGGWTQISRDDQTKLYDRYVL

Homo sapiens = organism: Homo sapiens; test: To identify inhibition of the IFN signalling (Jak-Stat) pathway via expression of an eGFP reporter gene under the control of an IFN-stimulated response element (ISRE) containing MxA promoter.; format: functional; conditions: 30 µM
[7] = biological target: T4, Tyrosyl-tRNA synthetase, putative (Trypanosoma cruzi (strain CL Brener)) (UniProt Q4DSP6); test: Trypanosoma cruzi tyrosyl tRNA synthetase (TcYRS) _High Tyrosine SOP; format: functional; conditions: 30 µM; also: in the data most compounds retested in dose-response had high values
T4 sequence (whole entry): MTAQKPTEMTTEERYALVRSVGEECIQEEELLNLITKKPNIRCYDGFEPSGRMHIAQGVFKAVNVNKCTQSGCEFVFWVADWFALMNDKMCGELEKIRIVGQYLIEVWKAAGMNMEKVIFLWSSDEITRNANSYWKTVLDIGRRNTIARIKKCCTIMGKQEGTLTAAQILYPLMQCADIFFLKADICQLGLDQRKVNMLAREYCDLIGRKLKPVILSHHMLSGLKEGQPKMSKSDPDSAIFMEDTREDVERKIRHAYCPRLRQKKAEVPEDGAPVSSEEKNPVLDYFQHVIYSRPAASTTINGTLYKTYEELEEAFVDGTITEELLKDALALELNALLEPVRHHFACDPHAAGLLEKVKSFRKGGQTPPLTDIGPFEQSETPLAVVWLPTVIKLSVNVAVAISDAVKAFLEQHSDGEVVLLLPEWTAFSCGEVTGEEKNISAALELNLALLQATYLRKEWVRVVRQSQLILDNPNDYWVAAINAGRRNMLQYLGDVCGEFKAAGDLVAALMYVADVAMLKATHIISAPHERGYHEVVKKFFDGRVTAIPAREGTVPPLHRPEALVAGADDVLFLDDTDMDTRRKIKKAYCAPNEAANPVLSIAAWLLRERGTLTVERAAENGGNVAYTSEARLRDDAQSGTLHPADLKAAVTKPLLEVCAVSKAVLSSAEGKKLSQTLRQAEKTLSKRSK

[8] = biological target: T4, Tyrosyl-tRNA synthetase, putative (Trypanosoma cruzi (strain CL Brener)); test: Trypanosoma cruzi tyrosyl tRNA synthetase (TcYRS) SOP; format: functional; conditions: 30 µM
[9] = biological target: Chromo domain-containing protein 1 (Saccharomyces cerevisiae (strain ATCC 204508 / S288c) (Baker's yeast)) (UniProt P32657); test: ScCHD-1 Enzyme Inhibition Assay; format: functional; conditions: 30 µM; also: in the data most compounds retested in dose-response had high values
Chromo domain-containing protein 1 (Saccharomyces cerevisiae (strain ATCC 204508 / S288c) (Baker's yeast)), sequence (P32657 whole entry, the tested form may be a part): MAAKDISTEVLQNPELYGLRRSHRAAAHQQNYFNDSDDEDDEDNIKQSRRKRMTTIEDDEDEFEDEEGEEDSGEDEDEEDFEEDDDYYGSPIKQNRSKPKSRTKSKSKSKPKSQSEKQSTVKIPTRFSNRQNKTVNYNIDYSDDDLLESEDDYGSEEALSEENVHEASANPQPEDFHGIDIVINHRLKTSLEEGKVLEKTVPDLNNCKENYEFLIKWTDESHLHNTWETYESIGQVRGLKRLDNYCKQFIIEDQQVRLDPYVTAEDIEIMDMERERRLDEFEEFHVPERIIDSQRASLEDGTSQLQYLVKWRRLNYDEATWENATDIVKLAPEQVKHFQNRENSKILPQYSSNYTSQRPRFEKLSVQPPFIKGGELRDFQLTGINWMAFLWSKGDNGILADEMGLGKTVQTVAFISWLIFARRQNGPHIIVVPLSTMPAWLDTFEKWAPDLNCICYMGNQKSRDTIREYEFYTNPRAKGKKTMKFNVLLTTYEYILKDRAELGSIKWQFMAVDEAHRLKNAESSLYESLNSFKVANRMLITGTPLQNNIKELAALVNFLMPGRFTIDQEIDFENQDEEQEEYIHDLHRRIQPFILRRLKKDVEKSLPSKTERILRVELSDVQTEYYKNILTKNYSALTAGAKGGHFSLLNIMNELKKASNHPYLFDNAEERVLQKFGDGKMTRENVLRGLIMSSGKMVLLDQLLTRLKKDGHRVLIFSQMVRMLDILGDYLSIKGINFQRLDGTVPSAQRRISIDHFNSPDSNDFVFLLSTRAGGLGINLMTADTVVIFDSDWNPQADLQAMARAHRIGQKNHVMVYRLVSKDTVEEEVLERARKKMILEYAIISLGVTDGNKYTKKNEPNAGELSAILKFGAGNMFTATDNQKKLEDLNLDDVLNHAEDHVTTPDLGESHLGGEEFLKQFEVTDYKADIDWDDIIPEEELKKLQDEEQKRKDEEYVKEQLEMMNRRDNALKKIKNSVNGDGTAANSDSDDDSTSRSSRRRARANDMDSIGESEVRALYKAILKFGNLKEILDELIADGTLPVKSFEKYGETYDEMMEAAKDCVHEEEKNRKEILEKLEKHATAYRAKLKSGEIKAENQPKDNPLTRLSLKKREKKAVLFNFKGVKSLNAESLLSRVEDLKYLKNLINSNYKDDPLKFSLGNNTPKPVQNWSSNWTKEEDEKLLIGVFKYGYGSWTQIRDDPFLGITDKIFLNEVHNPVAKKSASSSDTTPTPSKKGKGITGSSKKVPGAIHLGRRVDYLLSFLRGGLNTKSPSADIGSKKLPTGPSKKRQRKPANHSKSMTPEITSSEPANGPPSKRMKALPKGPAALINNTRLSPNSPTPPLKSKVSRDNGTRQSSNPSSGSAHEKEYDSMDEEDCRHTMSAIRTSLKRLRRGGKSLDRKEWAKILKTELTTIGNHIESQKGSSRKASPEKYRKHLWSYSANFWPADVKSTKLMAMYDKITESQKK

Protein translocase subunit SecA (Escherichia coli (strain K12)), sequence (P10408 whole entry): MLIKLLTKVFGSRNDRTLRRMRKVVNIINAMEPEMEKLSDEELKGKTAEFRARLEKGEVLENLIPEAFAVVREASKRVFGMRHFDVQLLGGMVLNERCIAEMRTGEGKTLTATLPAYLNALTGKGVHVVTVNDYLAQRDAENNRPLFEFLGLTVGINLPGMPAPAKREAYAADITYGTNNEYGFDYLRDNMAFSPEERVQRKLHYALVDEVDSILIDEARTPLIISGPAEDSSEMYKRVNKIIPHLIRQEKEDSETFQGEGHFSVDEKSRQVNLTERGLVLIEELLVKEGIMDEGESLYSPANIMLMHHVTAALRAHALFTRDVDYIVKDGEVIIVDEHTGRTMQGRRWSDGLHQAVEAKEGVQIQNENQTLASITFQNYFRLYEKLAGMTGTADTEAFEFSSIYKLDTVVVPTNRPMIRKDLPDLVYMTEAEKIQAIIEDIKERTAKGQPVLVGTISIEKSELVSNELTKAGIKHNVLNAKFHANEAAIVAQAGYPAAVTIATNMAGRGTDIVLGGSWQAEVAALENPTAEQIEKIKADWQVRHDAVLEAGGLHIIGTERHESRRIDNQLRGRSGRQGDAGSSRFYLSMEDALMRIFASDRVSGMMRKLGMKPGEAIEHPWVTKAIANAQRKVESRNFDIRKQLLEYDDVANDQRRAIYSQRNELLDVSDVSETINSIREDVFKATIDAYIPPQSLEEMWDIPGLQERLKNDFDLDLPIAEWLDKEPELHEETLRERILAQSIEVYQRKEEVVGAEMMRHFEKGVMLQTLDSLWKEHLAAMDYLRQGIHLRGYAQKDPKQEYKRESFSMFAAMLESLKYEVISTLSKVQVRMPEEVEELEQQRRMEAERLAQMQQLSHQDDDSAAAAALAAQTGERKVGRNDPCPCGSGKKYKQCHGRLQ

Row | Compound | Percent Effect [1] [%] | Percent Effect [2] [%] | Percent Effect [3] [%] | Percent Effect [4] [%] | Percent Effect (Trypanosoma cruzi) [%] | Percent Effect [5] [%] | Percent Effect [6] [%] | Percent Effect (Homo sapiens) [%] | Percent Effect [7] [%] | Percent Effect [8] [%] | Percent Effect [9] [%]
1 | Cc1csc(N2CCCN(Cc3noc(C)n3)CC2)n1 | -2.54 | 3.8 | -4.18 | 0.549 | 2.36 | -7.1 | 15.9 | 11.2 | 5.21 | 7.59 | -16
2 | O=c1nc(SCc2cccnc2)c2c(n1CCO)CCC2 | -1.99 | 13.7 | -3.57 | 7.9 | 0.588 | 5 | 15.8 | 16.7 | 6.45 | 15 | -7.2
3 | CNC(=O)CN1CCC(NC(=O)N(C)Cc2cc(C)on2)CC1 | -1.81 | 13 | -1.11 | 13.1 | 9.7 | 0.632 | 9.78 | -1.08 | 8.57 | 18.8 | -7.35
4 | Cc1csc(CNC(=O)NCC(O)c2cccc(Cl)c2)n1 (configuration not stated) | -1.7 | 8.11 | -4.44 | 1.18 | 3.48 | -2.38 | 20.5 | 24.4 | 3.7 | 12.2 | -0.155
5 | CNC(=O)N1CC[C@H]2N(C)CC[C@@]2(C(=O)Nc2ccccc2)CC1 | -3.9 | 5.41 | -2.05 | 1.61 | 5.08 | 4.17 | 2.45 | 11.5 | 1.98 | 6.1 | -1.69
6 | Cc1cnn(CC2CCCN2C(=O)c2cn(-c3ccccc3)nc2C)c1 (configuration not stated) | -2.73 | 2.7 | -10.7 | 13.6 | 1.6 | -3.61 | -4.32 | -0.766 | 7.39 | 11.1 | -6.26
7 | Cn1cc(CNc2ncnc3c2CCN(Cc2ccsc2)CC3)cn1 | -6.16 | 13.3 | -5.59 | 29.3 | 4.97 | 7.29 | 17.1 | -4.35 | 4.92 | 16.1 | -0.968
8 | CN(C)Cc1ccnc(C2CCCN2Cc2ccncc2)n1 (configuration not stated) | -4.54 | 9.46 | -5.08 | 2.14 | 6.72 | -4.41 | 4.21 | 7.82 | 3.23 | 11.7 | -20.6
9 | O=C(CSc1ccncc1)N1C[C@H]2CC[C@@H]1CN(Cc1cccnc1)C2 | -4.31 | 16.4 | 10.6 | 8.46 | 7.05 | 2.27 | 6.74 | 9.78 | 5.38 | 15 | -4
10 | CC(=O)Nc1ccc(CNC2CC(=O)N(Cc3cccc(F)c3)C2)cc1 (configuration not stated) | -2.91 | 0 | -1.25 | 1.06 | -2.7 | -3.33 | 1.55 | -18.6 | 2.65 | 7.32 | -0.408
11 | CCC(C)(NCC(=O)N(c1ccccc1)C(C)C)c1nc(C)cs1 (configuration not stated) | 1.71 | 8.11 | -12.9 | 3.16 | 1.27 | 7.2 | 7.3 | -1.37 | 4.3 | 13.6 | -8.52
12 | CC(=O)NCCNC(=O)CN1CCN(Cc2nccn2C)C(C)C1 (configuration not stated) | -6.92 | 0 | -3.67 | 14 | -0.836 | 0.185 | -2.87 | 0.801 | 7.92 | 6.1 | 10
13 | Cc1cc(N2CCN(C(=O)c3cc(Cl)c[nH]3)CC2)nc(N)n1 | 0.0114 | 8.22 | -3.11 | 13.8 | 5.36 | -2.4 | 15.3 | 17.5 | 10.4 | 13.6 | -0.523
14 | CS(=O)(=O)NCC(=O)NC1CCc2nccn2C1 (configuration not stated) | 0.138 | 5.33 | -3.96 | -2.36 | -7.69 | 1.56 | 12.7 | 2.1 | 4.92 | 8.64 | -13.2
15 | CN(C)CCO[C@H]1CN(Cc2cccc(C#N)c2)[C@@H]2COC[C@H]12 | -3.05 | 5.33 | 0.409 | 2.27 | 2.32 | -44.6 | 9.91 | -12.1 | 6.25 | 17.5 | -5.99
16 | O=C(CCn1cnnc1)N1CCCC(c2ncc[nH]2)C1 (configuration not stated) | 1.63 | 5.48 | 11.6 | 0.524 | -6.27 | 2.27 | 8.52 | 6.13 | 3.23 | 12.5 | -7.06
17 | Cc1cc2cc(C(=O)N[C@@H]3CC[C@@H](N4CCOCC4)[C@@H]3O)ccc2o1 | 1.28 | 17.6 | 5.33 | -5.41 | 2.57 | -0.232 | 13.4 | 29.4 | 5.38 | 3.9 | -10.2
